# Compound activity (PubChem BioAssay)
# PLK1 PBD block: qHTS for Inhibitors of PLK1-PDB (polo-like kinase 1 - polo-box domain): Primary Screen; Serine/threonine-protein kinase PLK1 (Homo sapiens), P53350; Plk1 PBD binding of FITC phosphopeptide, fluorescence polarization; Potency, µM, hits mostly inhibitors; 360,000 compounds, 2.8% hits; AID 720504, 2013; note: series mostly up to about 57 µM; nearly all actives have a fitted effect of over 65% in size
# L3MBTL1 inh: qHTS Assay for the Inhibitors of L3MBTL1 | Lethal(3)malignant brain tumor-like protein 1 (Homo sapiens), Q9Y468 | AlphaScreen L3MBTL1–H3K9me1 peptide binding | Potency, µM (titrated, usually from 57.1 µM), hits mostly inhibitors | 230,000 compounds, 0.66% hits | AID 485360, 2010; note: nearly all actives have a fitted effect of over 60% in size
#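 Displacement of a biotinylated histone H3(1-15) peptide monomethylated at Lys9 (75 nM) from L3MBTL1 (50 nM) was measured by AlphaScreen after a 30 min room-temperature compound incubation; cefsulodin titration served as intraplate control.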
# BAZ2B inh: qHTS Assay for Inhibitors of BAZ2B; Bromodomain adjacent to zinc finger domain protein 2B (Homo sapiens), Q9UIF8; AlphaScreen BAZ2B-H3K14Ac peptide displacement; Potency, µM (top dose mostly 114 µM), usual class: inhibitors; 360,000 compounds, 4.4% hits; AID 504333, 2011; note: nearly all actives have a fitted effect of over 60% in size
#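 In this displacement format the biotinylated H3(5-23) peptide acetylated at Lys14 serves as ligand at 50 nM, with BAZ2B at 50 nM in PBS pH 7.4 containing 0.01% Tween-20. Donor and acceptor beads are 10 ug/mL final.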
# JMJD2A Tudor inh: qHTS Assay for Inhibitors of JMJD2A-Tudor Domain | Lysine-specific demethylase 4A (Homo sapiens), O75164 | AlphaScreen JMJD2A-Tudor / H3K4me3 peptide binding | Potency, µM (doses to about 114 µM), actives largely listed as inhibitors | 390,000 compounds, 4.4% hits; note: nearly all actives have a fitted effect of over 50% in size
# HP1b binding inh: HTS for Inhibitors of HP1-beta Chromodomain Interactions with Methylated Histone Tails; AlphaScreen HP1-beta / biotin-H3K9me3 peptide binding; Potency, µM (titrated, usually from 114 µM), most hits filed as inhibitors; 390,000 compounds, 0.56% hits; AID 540317, 2011; note: nearly all actives have a fitted effect of over 70% in size
# Target sequence (P83916 whole entry, looked up): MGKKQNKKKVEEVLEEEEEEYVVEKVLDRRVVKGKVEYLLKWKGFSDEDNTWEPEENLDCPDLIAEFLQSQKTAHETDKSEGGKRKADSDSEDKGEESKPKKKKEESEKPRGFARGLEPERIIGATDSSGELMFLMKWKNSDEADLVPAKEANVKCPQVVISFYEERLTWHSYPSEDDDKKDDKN
#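 AlphaScreen: HP1-beta (50 nM) preformed 30 min with biotin-H3(1-18)K9me3 peptide (50 nM) in PBS pH 7.4, 0.01% Tween-20. Compound added for 30 min at RT, then streptavidin donor/nickel chelate acceptor beads (10 ug/mL) for 30 min.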
# VDR inh: Inhibitors of the vitamin D receptor (VDR): qHTS. Vitamin D3 receptor (Homo sapiens), P11473. VDR-SRC2-3 peptide fluorescence polarization, 2 h. Potency, µM, most hits filed as inhibitors. 400,000 compounds, 0.93% hits
# Target sequence (P11473 whole entry, looked up): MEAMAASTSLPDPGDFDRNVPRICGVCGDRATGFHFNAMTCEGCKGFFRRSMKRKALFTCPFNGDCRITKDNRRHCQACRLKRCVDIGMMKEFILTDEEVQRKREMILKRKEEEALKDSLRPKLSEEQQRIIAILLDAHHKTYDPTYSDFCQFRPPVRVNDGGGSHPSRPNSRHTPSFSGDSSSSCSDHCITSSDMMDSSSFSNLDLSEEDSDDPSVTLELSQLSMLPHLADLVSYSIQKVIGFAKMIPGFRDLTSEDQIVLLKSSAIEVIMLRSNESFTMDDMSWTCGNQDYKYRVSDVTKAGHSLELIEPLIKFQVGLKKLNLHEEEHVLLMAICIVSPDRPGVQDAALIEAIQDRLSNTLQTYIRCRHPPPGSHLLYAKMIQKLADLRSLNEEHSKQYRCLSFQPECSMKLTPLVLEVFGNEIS
#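 Fluorescence polarization assay of small-molecule disruption of VDR binding to coregulator peptide SRC2-3. Compounds and controls pin-transferred, then read after 2 h incubation at ambient room temperature.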
# Hits are given with their value; n = inactive; u = inconclusive; x = no result given; ! = not active in a repeat; [ ] = remark or other dose. Most compounds without a hit are left out; they make up all but 6.9% or so of the library. Calls come from the whole dose curve; as a rule, active = well fitted curve in the direction sought with a large enough effect; inconclusive = small, poorly fitted or top-dose-only effect, or another doubt; inactive = no such curve, though single readings can be large; an effect the other way counts as inactive or inconclusive.
SMILES,PLK1 PBD block,L3MBTL1 inh,BAZ2B inh,JMJD2A Tudor inh,HP1b binding inh,VDR inh
CC(C)Cn1c(-c2cccc(S(=O)(=O)N3CCOCC3)c2)n[nH]c1=S,n,n,x,7.1µM,n,n
Cc1ccc(-n2c(C)cc(/C=C3/C(=O)NC(=O)N(C)C3=O)c2C)cc1,n,n,n,n,n,n
CCN1C(=O)/C(=C\c2ccc([N+](=O)[O-])s2)C(=O)NC1=S,x,x,10µM,x,x,x
CCOP(=S)(OCC)Oc1ncn(-c2ccccc2)n1,x,x,x,x,x,14µM
CN1CCN(Cc2ccccc2Sc2ccccc2)CC1,n,n,n,n,n,n
CC(OC(=O)COc1ccc(Nc2ccccc2)cc1)C(=O)N(C)c1ccccc1 (configuration not stated),n,u,22µM,35µM,u,n
C[C@]12CCC(=O)C=C1CCc1ccc(O)cc12,x,x,x,x,x,n
NC(=O)CNC(=O)[C@H](Cc1ccccc1)NC(=O)[C@H](CCCN=C(N)N)NC(=O)[C@@H](N)Cc1ccc(O)cc1,x,x,x,x,x,n
CC(Nc1cc(C)cc(C)c1)=[N+](C)CCNS(=O)(=O)c1ccc(Cl)cc1,n,x,n,u,n,n
COc1ccc(-c2oc(=O)n(C)c2-c2ccc(OC)cc2)cc1,n,x,32µM,u,n,n
CC1=CC(c2ccccc2)NC(=S)N1 (configuration not stated),u,n,n,n,n,79.4µM
CN1/C(=C\C=C\C2=[N+](C)c3ccc4ccccc4c3C2(C)C)C(C)(C)c2ccccc21,x,16µM,4.5µM,x,x,x
CCN(C[C@H]1N[C@@](CC)(C(=O)OC)[C@H]2C(=O)N(Cc3ccccc3)C(=O)[C@@H]12)S(=O)(=O)c1ccc(C)cc1,n,n,x,n,n,n
CCCCC/C=C\C/C=C\C/C=C\C/C=C\CCCC(=O)NC(C)C(=O)O (configuration not stated),x,x,x,x,x,n
CCOC(=O)[C@]12Cc3cc4c(cc3[C@H]1N(Cc1ccccc1)C(=O)c1ccccc12)OCO4,n,x,x,n,n,n
Cc1c(OC(=O)N(C)C)ccc2c1O/C(=C\c1ccco1)C2=O,n,x,56µM,n,n,n
Cc1ccc(S(=O)(=O)NC(Cc2cnc[nH]2)C(=O)O)cc1 (configuration not stated),n,n,n,13µM,n,u
Cc1nn(CCC#N)c2c1P(=S)(N1CCCC1)OC(c1ccc(F)cc1)=N2 (configuration not stated),13µM,n,u,u,14µM,25µM
CC(=O)O[C@H]1C[C@@H](O[C@@H]2[C@H](C)O[C@H](O[C@@H]3[C@H](C)O[C@H](O[C@@H]4CC[C@@]5(C)[C@@H](CC[C@]6(C)[C@]5(C)C[C@H](O)[C@]5(C)[C@@H](C7=CC(=O)OC7)CC[C@@]56O)C4)C[C@@H]3O)C[C@@H]2O)O[C@@H](C)[C@H]1O[C@H]1O[C@@H](CO)[C@@H](O)[C@@H](O)[C@@H]1O,x,x,x,x,x,n
CCc1nn2c(=O)cc(N3CCN(C)CC3)nc2s1,x,x,x,n,x,x
COc1ccc2[nH]c3c(c2c1)CCN=C3C,n,n,44.7µM,35.5µM,n,n
Cc1cccc(-n2c(C)nc3ccccc3c2=O)c1C,n,n,n,n,n,n
Cc1nn(Cc2ccccc2)c(C)c1C(=O)OCC(=O)NCc1ccco1,n,x,n,n,n,n
CCN1CCc2ccccc2C1,n,n,n,n[11.4 µM],n,n
C=CCn1cc(C=C2C(=O)NC(=O)NC2=O)c2ccccc21,n,x,n,u,n,n
SMILES,PLK1 PBD block,L3MBTL1 inh,BAZ2B inh,JMJD2A Tudor inh,HP1b binding inh,VDR inh
CC(C)CN(CC(C)C)c1ccc(C=C2C(=O)NC(=S)NC2=O)cc1[N+](=O)[O-],2.7µM,u,35µM,35µM,n,35µM
Cc1ccc2cc(C=C(C#N)C#N)c(Cl)nc2c1,8.4µM,n,n,n,n,35µM
CCN1/C(=C/C=C/C2=[N+](CC)c3ccccc3C2(C)C)C(C)(C)c2ccccc21,n,x,x,x,x,x
COc1cc(CCN)ccc1O,n,n,n,n,n,n
COC(=O)C(O)(c1ccc(N(C)C(=O)c2cccs2)cc1)C(F)(F)F (configuration not stated),24µM,n,n,22µM,n,50µM
CCOC(=O)[C@]12Cc3ccc(C)cc3[C@H]1N(C1CCCCC1)C(=O)c1ccccc12,2.99µM,x,x,x,x,x
COP(=S)(OC)SCn1nnc2ccccc2c1=O,8.4µM,x,x,n,n,22µM
COC(=O)CCCc1[se]c2ccccc2c1I,x,x,x,x,x,n
CCn1cc(C(=O)O)c(=O)c2ccc(C)nc21,n,n,79.4µM,n,n,n
Fc1ccc(N2CCN(Cc3cc4c(cc3Br)OCO4)CC2)cc1,n,n,n,u,n,n
COc1ccccc1N1CCN(Cc2cc(C)c(C)cc2O)CC1,n,x,n,n,n,n
CCOC(=O)N1CCN(/[N+]([O-])=N/Oc2ccc([N+](=O)[O-])cc2[N+](=O)[O-])CC1C (configuration not stated),x,x,x,n,n,56µM
CC(=O)Oc1ccc(Cl)c2cccnc12,x,x,x,x,x,n
COc1ccccc1N1CCN(Cc2ccc(Br)s2)CC1,n,n,50µM,0.89µM,u,n
Nc1c2c(nc3sc4c(c13)CCCC4)CCCC2,n,n,n,n,n,n
CN1C(=O)N(C)C(=O)C2(Cc3c(ccc4ccccc34)N(C)C2)C1=O,8.4µM,n,n,n,u,n
c1csc(CN2CCC3(CCNCC3)CC2)n1,x,x,x,x,x,n
Cn1cc(/C=C2\C(=O)NC(=O)N(c3ccccc3)C2=O)c2ccccc21,n,x,n,n,n,n
CC(C)(O)C1C2OC(=O)C1[C@]1(O)C[C@H]3O[C@]34C(=O)O[C@H]2[C@]14C (some centres not stated) (tested in a mixture with another compound),x,x,x,x,x,n
CN1C(=O)C(=Cc2cn(CC(=O)N3CCCCC3)c3ccccc23)C(=O)N(C)C1=O,13.4µM,x,n,n,n,n
COc1ccccc1NC(=O)N(Cc1ccco1)C1CCN(C(C)=O)CC1,x,x,n,n,n,n
COc1ccc(CCNCc2ccncc2)cc1,n,x,56.2µM,1.26µM,u,n
C=CCN1C(=O)NC(=O)/C(=C/c2c(CCN(C)C(=O)c3ccccc3)cc3c(c2OC)OCO3)C1=O,24µM,n,n,n,n,n
C[C@@H]1C(=O)O[C@H]2C[C@@]34[C@H]5C[C@@H](C(C)(C)C)[C@]36[C@@H](OC(=O)[C@@H]6O)O[C@@]4(C(=O)O5)[C@]21O,n,x,n,n,n,n
Oc1c(Cl)cccc1Cc1cc(Cl)cc(Cl)c1O,27µM,x,x,u,u,n
SMILES,PLK1 PBD block,L3MBTL1 inh,BAZ2B inh,JMJD2A Tudor inh,HP1b binding inh,VDR inh
CCn1c(C)cc(/C=C2\C(=O)NC(=O)N(c3ccccc3C)C2=O)c1C,n,n,n,n,n,n
COc1ccc(C2CC(c3c(O)n(CCc4ccccc4)c(=O)[nH]c3=O)=NN2)cc1OC (configuration not stated),n,n,22µM,n,n,n
COc1cc(C)c(CN2CCN(c3ccccc3)CC2)cc1C,n,n,u,3.16µM,n,n
[Hg+][c]1ccccc1,x,x,x,x,x,13µM
COP(N)(=O)SC (configuration not stated),x,x,x,x,x,n
CCN1CCN(CC(c2ccccc2)c2ccccc2)CC1,n,n,10µM,0.79µM,u,n
